# Screening data: PubChem, National Center for Advancing Translational Sciences (NCATS)
# Shown are actives, neighbours in structure and some others; about 3.8% of the full set was active somewhere.
# HT1080 IDH1KD tx = qHTS for induction of synthetic lethality in tumor cells producing 2HG: qHTS for the HT-1080-IDH1KD cell line. Potency, µM (top dose mostly 46.1 µM), for the others: top-dose activity, negative = toxicity, actives largely listed as cytotoxic. actives 2% (n = 360,000). AID 686971, 2013. HT-1080 IDH1 knockdown viability, ATP luminescence, 48 h;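 also: 0% = DMSO wells and -100% = cell-free medium wells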
#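 After a 2 h attachment period, IDH1KD HT-1080 cells took pin-transferred compound for 48 h at 37 °C; ATP-based luminescence after 10 min room-temperature reagent incubation reported viability.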
# HepG2 viability = qHTS for Inhibitors of TGF-b: Cytotox Counterscreen | Potency, µM (highest dose often 46.1 µM), inactives show at the highest dose activity change, negative = cytotoxicity, hits mostly cytotoxic | HepG2 CAGA-GFP viability, ATP luminescence, 18 h | actives 0.76% (n = 410,000)
#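 HepG2 CAGA-GFP cells (1000/well, DMEM with 1% FBS) received compound, then TGF-beta at 500 pg/mL final, and were incubated 18 hours at 37 degrees C. Viability was read by CellTiter-Glo luminescence. Media-only wells were set as complete cell-killing and DMSO as no toxicity.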
# S2 tox = Viability Counterscreen for Primary qHTS for Inhibitors of ATXN expression; S2 cells (HEK-293 line with an ATXN2-luciferase reporter) viability, CellTiter-Fluor protease fluorescence, 24 h; Potency, µM (top dose mostly 56.7 µM), actives largely listed as cytotoxic; actives 0.49% (n = 400,000); AID 651635, 2014; also: nearly all actives have a fitted effect of over 40% in size
# HT1080-NT tox = qHTS for induction of synthetic lethality in tumor cells producing 2HG: qHTS for the HT-1080-NT fibrosarcoma cell line; Potency, µM (top dose mostly 46.1 µM), without a hit: top-dose activity, negative = less viability, usual class: cytotoxic; HT-1080-NT fibrosarcoma viability, CellTiter-Glo ATP luminescence, 48 h; AID 686970, 2013; actives 1.6% (n = 360,000);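 also: NT is the 2HG producing partner of a matched IDH1 knockdown line; 0% = DMSO-treated cells and -100% = media-only wells without cells; nearly all actives have a fitted effect of over 55% in size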
#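 Viability of the 2HG-overproducing fibrosarcoma line after 48 hours of compound exposure at 37 degrees C was determined by luminescence with CellTiter-Glo, and concentration-effect curves were then fitted and categorized.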
# TGFb SMAD3 inh = qHTS for Inhibitors of TGF-b; HepG2 CAGA-GFP TGF-b/SMAD3 reporter, GFP fluorescence, 18 h; TGF-beta stimulated, 500 pg/mL final; Potency, µM (series often up to 46.1 µM), for inactives: at the highest dose activity, negative = inhibition, usual class: inhibitors; actives 1.2% (n = 410,000); also: % is scaled to controls: 0 for no effect and ±100 for the full control effect; nearly all actives have a fitted effect of over 65% in size
#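 Using HEPG2 CAGA-GFP reporter cells at 1000 cells/well, we pinned test compounds, stimulated with recombinant TGF-beta (500 pg/mL final) and measured total well GFP after 18 h.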
# ATXN2 expr inh = Primary qHTS for Inhibitors of ATXN expression; HEK-293 ATXN2-luciferase reporter, luminescence, 24 h; Potency, µM (doses to about 57 µM), for the others: at the top dose activity change, negative = inhibition, actives largely listed as inhibitors; actives 0.72% (n = 360,000); also: % is scaled to controls: 0 for no effect and ±100 for the full control effect; nearly all actives have a fitted effect of over 55% in size
#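 ATXN2-luciferase reporter cells (luciferase flanked by upstream and downstream ATXN2 gene portions) were treated 24 h at 37 °C with compounds at up to 57 uM. SteadyGlo luminescence gave expression; GF-AFC fluorescence gave viability.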
# Numbers without * were called inactive; i = inactive; ? = inconclusive; · = no result given. Calls follow the shape of the dose curve; as a rule, active = well fitted curve in the direction sought with a large enough effect; inconclusive = small, poorly fitted or top-dose-only effect, or another doubt; inactive = no such curve, though single readings can be large; an effect the other way counts as inactive or inconclusive. Potency is read from the fitted curve at half-maximal effect.
SMILES,HT1080 IDH1KD tx,HepG2 viability,S2 tox,HT1080-NT tox,TGFb SMAD3 inh,ATXN2 expr inh
c1ccc(N/N=C2\CCCc3ccccc32)nc1,-2%,-19%,i,0%,0%,-31%
CN[C@H]1C[C@H]2c3[nH]c4ccc(-c5cccc(C)c5)cc4c3CCN2C[C@H]1[C@H](C)O,?,-124%,·,16µM*,?,?
Cc1c(O)ccc2c1OC(C)(C)CC2,15%,·,·,14%,·,·
Cc1ccccc1-n1cc(-c2ccccc2)nc1SCC(=O)Nc1ccc(F)cc1,·,-3%,i,·,?,-23%
O=C(NC(NNc1ccc([N+](=O)[O-])cc1)(C(F)(F)F)C(F)(F)F)c1ccccc1Cl,-20%,-22%,i,-12%,?,-9%
Cc1cccc2c(C(O)c3c[nH]c4c(C)cccc34)c[nH]c12,·,2%,·,·,-19%,·
Cc1ccccc1CCNC(=O)c1cc2cc(S(=O)(=O)N3CCCCC3)ccc2n1C,·,-15%,·,·,-13%,·
CC1=Nc2cc(C(=O)NCCc3ccc(Cl)cc3)ccc2Sc2ccc(C)cc21,·,-17%,·,·,8.9µM*,·
COc1cc(=O)n2c(c1C(=O)NCc1ccc3c(c1)OCO3)CCN(C(=O)c1ccc(C)cc1)CC2,·,·,i,·,·,·
CCC(=O)Nc1ccc(C(=O)Cn2ncc(Cl)c(Cl)c2=O)cc1,?,-123%,25µM*,0%,?,·
O=C1NC(=S)S/C1=C\C=C\c1ccc([N+](=O)[O-])o1,5.2µM*,-105%,8.9µM*,5.8µM*,2.2µM*,?
CC1=NN(S(=O)(=O)c2ccc(C)cc2)C(=O)c2ccccc2O1,8%,2%,i,0%,-2%,·
COc1cc2ccccc2cc1C(=O)Nc1ccc(N2CCN(C)CC2)cc1,?,13µM*,·,?,-14%,·
NC(=O)C1CCCN(Cc2ccc3c(c2)CN(Cc2ccccc2)CCO3)C1 (stereo not drawn),·,·,i,·,·,·
O=C(CCS(=O)(=O)c1nc(-c2cccs2)cc(C(F)(F)F)n1)Nc1ccc(OC(F)(F)F)cc1,·,-39%,16µM*,·,-17%,-18%
CC(C)(C)c1ccc(C(=O)NCCOc2ccccc2F)cc1,2%,-4%,i,-5%,15%,13µM*
CCN1C(=O)C(CC(=O)Nc2ccc(OC)cc2)N(CCc2ccc(F)cc2)C1=S (stereo not drawn),?,-4%,i,?,?,?
O=C(/C=C/c1ccco1)NC(=S)Nc1cc(-c2nc3ccccc3s2)ccc1Cl,?,5%,?,?,22%,0%
O=C(/C=C/c1ccccc1F)c1cccc([N+](=O)[O-])c1,-25%,14µM*,?,-13%,?,·
C/C(=N/Nc1nc(-c2ccccc2F)nc2ccccc12)c1ccccc1O,0%,-102%,i,?,13µM*,·
Cc1ccc(-c2onc(C)c2C)cc1S(=O)(=O)NCc1ccco1,·,-15%,·,·,0%,·
CCN1C(=O)CC(CC(=O)N2CCCCC2c2nccs2)(c2ccccc2C)C1=O (stereo not drawn),·,·,i,·,·,·
